Cav3 T inh: Cav3.2 calcium influx blockers – cell-based, Fluo-4 calcium fluorescence, FDSS, MLSMR library, primary screen. Voltage-dependent T-type calcium channel subunit alpha-1H (Homo sapiens), O95180. 100,000 tested, 4% active. B-score at 10 µM. Cav3.2-expressing cells; active compounds read low;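 active means single-dose well whose peak fluorescence ratio is a statistical outlier from its plate by either plate-standardised score or position-corrected B-score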
PostGolgi ctrl: growth inhibition of yeast control strain, primary screen, counter-screen for post-Golgi transport modulator project; efflux-deficient yeast background strain, growth absorbance A615, 16 h; inhibition, % at 10 µM; 98,000 tested, 5% active
PostGolgi yeast: phenotypic screen on post-Golgi transport, primary screen | post-Golgi transport phenotypic cell assay | inhibition, % at 10 µM | 98,000 tested, 0.9% active | AID 739, 2007;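 further: yeast cells grown in 1536-well plates; yeast grown about 18 h at 30C before absorbance read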
Pyk2 oligo antag: antagonists of Pyk2 self-association, primary screen, Q293 cells, FERM NanoBiT luminescence, HTS | Protein-tyrosine kinase 2-beta (Homo sapiens), Q14289 | active compounds read low | z-score (the deposit names both 25 µM and 10 µM) | 99,000 tested, 0.83% active;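 active means Z-score of -3 or lower, scaled per plate to the spread of control and sample wells; inactive means z-score above -3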;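 further: negative z-score means lost luminescence so less FERM oligomerization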
* = called active by the depositor; . = not tested or not shown. Only some compounds are listed: those with a hit (about 8% of all), similar ones and a draw of the others. Unless noted, no stated cut-off is given here; in the data, active means inhibition above about 30%; inactive means the rest.

SMILES	Cav3 T inh	PostGolgi ctrl	PostGolgi yeast	Pyk2 oligo antag
COc1cc(/C=c2\sc3n(c2=O)C(c2ccccc2)C(c2ccccc2)=NN=3)ccc1O (configuration not stated)	-2.8	33*	1	-0.81
O=C(Nc1nc(-c2cccs2)cs1)c1cccc(S(=O)(=O)N2CCCCCC2)c1	-2.9	8	-5	-0.78
O=[N+]([O-])c1ccc2nc(SCc3ccccc3Cl)sc2c1	-4.1*	12	6	0.7
Cc1ccc(N2C(=O)N(CC(=O)N3CCCc4ccccc43)C(=O)C2C)cc1 (configuration not stated)	-0.37	-9	-6	-0.29
CCc1ccc(N2CC(C(=O)Nc3nccs3)CC2=O)cc1 (configuration not stated)	.	8	3	0.6
CCOc1ccc(N(CC(=O)NC2CCCC2)C(=O)CSc2nnc(COc3ccccc3)o2)cc1	-5.4*	14	0	-0.22
Nc1nc(N2CCOCC2)cc(=O)[nH]1	.	6	-7	-0.28
CC(=O)NC(CC(=O)Nc1ccc(S(=O)(=O)N2CCCC2)cc1)c1ccccc1 (configuration not stated)	0.13	2	-4	0.04
CCCCOC1(c2ccccc2)OC(=O)c2ccccc21 (configuration not stated)	-0.81	10	-2	-0.5
CCCCn1c(=O)[nH]c2ccccc21	0.46	5	-7	.
O=[N+]([O-])c1ccc(-c2nc(-c3cccs3)c(-c3cccs3)[nH]2)cc1	-3.5	60*	17	-4.2*
CCN1C(=O)N(C)C2(c3ccccc3)N(C)C(=O)N(C)C12c1ccccc1 (configuration not stated)	0.48	2	-7	-0.44
COc1ccc(Cl)cc1C(=O)Nc1ccccc1N1CCN(C(=O)C(C)C)CC1	-4.2*	54*	11	0.85
COc1ccc(-c2cc(C(=O)Nc3c(C)nn(Cc4ccc(Cl)cc4)c3C)no2)cc1	-4.6*	-2	-2	1.1
CCCCn1c(SCC(=O)N2CCN(c3ccccc3)CC2)nc2ccsc2c1=O	-2.7	43*	3	-1.9
CCOC(=O)C1=C(C)N2C(=C(C#N)[C@@H]1c1ccc(C(=O)OC)cc1)SC[C@@]2(O)C(C)(C)C	-5.8*	5	-7	-1.3
COc1ccc(-c2cn3c4c(sc3n2)CCCC4)cc1	-1.3	17	-9	-1.7
CCn1c(SCC(=O)N2CCN(c3ccc(F)cc3)CC2)nc2ccccc2c1=O	0.93	37*	2	-0.53
C=CCSc1nnc(C)n1-c1ccc(Cl)cc1	-0.0041	22	-5	0.36
Cc1sc2nc(CN(Cc3cccs3)C(=O)C3CC3)[nH]c(=O)c2c1C	-2.1	2	-3	-1.4
CC[C@H](C)/C=C(C)/C=C/C1=CC2=CC(=O)[C@]3(C)OC(=O)[C@@H](C(C)=O)[C@@H]3C2=CO1	-4*	.	.	.
O=C(Cn1nnc(-c2ccccc2)n1)OCc1ccccc1	-0.035	7	-6	0.62
O=c1[nH]c(=O)n(Cc2ccccc2)c2c1C(C(F)(F)F)(C(F)(F)F)N=C(c1ccco1)N2	2.8	3	15	-3.5*
CSc1nc(-c2ccco2)nn1S(C)(=O)=O	-0.0045	1	4	0.04
Fc1ccc(Cn2c(-c3cscn3)nc3ccccc32)c(Cl)c1	-0.0091	34*	3	-0.67
SMILES	Cav3 T inh	PostGolgi ctrl	PostGolgi yeast	Pyk2 oligo antag
O=C(Nc1cccc(Cl)c1)N1CCN2C(=O)c3ccccc3C12c1ccccc1 (configuration not stated)	-6.6*	4	18	-3.2*
O=C1C2C3C=CC(C3)C2C(=O)N1c1n[nH]c(CCc2ccccc2)n1 (configuration not stated)	0.8	10	-2	1.1
COc1ccc(S(=O)(=O)N2Cc3ccccc3CC2C(=O)Nc2nccs2)cc1OC (configuration not stated)	-0.62	5	2	-0.61
COc1ccc(-c2nnc(SCC(=O)NC(C)c3ccccc3)o2)cc1OC (configuration not stated)	-0.44	2	15	0.72
Cc1c(-c2ccccc2)nc(N)c(C#N)c1-c1ccco1	-0.15	4	-4	1.5
COc1ccc(/C=N/NC(=O)COc2ccccc2-c2ccccc2)cc1	-2.8	56*	13	-1.1
O=C(COc1ccc(Cl)cc1Cl)NC(=O)N1CCOCC1	-0.083	5	-6	0.13
Cc1onc(-c2ccccc2)c1C(=O)Nc1ccccc1N1CCOCC1	-1.6	15	5	-0.53
CCOC(=O)C1=C(C)NC2=C(C(=O)CC(c3cccs3)C2)C1c1cccs1 (configuration not stated)	-0.55	.	.	-3.3*
CCN1CCN(S(=O)(=O)c2cc(OC)ccc2OC)CC1	0.64	1	9	-0.58
CCCC(c1nnnn1C1CCCCC1)N1CCN(c2ncccn2)CC1 (configuration not stated)	0.0019	37*	1	0.31
Cc1nn(-c2ccccc2)c(Cl)c1/C=C1\SC(=S)NC1=O	-4.5*	26	21	-2.3
O=C(c1ccc2c(c1)N(Cc1ccccc1)CCS2)N1CCCCC1	-8.3*	43*	2	.
OC1(c2ccccc2F)CCN(Cc2nnnn2CCc2ccccc2)CC1	-1.7	4	-6	-0.72
CCCCn1c2c(c3ccccc31)CCc1nonc1-2	-0.11	.	.	.
CCCCC(c1nnnn1Cc1ccco1)N1CCN(c2nc3ccccc3s2)CC1 (configuration not stated)	-4.3	46*	94*	-0.47
CC(C)Cn1c(SCC(=O)NC(=O)NC2CCCC2)nc2ccccc21	-2.3	11	-12	-3.4*
CCCn1c(Cc2ccccc2)nnc1SCC(=O)N1CCOCC1	0.33	30*	6	0.09
Cn1nnc(NC(=O)COc2ccc(C3CCCCC3)cc2)n1	-1.3	2	4	1.2
CCOC(=O)c1c(C)n(CCNC(C)=O)c2ccc(O)cc12	0.78	-5	4	0.2
O=C(CSc1nc(N2CCCCC2)nc(N2CCCCC2)n1)N1CCN(c2ccccc2)CC1	-8.8*	.	.	-1.9
Cc1onc(-c2ccccc2Cl)c1C(=O)OCC(=O)N1CCCc2ccccc21	-7.4*	4	-2	-1.7
Cn1c(NC(=O)CCc2ccccc2)cc(=O)n(C)c1=O	-0.29	36*	-5	.
CC1CN(S(=O)(=O)c2ccc(NC(=O)CCN3C(=O)c4ccccc4C3=O)cc2)CC(C)O1 (configuration not stated)	.	-3	4	0.26
C=CCc1cccc2cc(C(=O)NCc3cccnc3)c(=O)oc12	0.84	2	-21	2
SMILES	Cav3 T inh	PostGolgi ctrl	PostGolgi yeast	Pyk2 oligo antag
COc1ccc(-c2[nH]ncc2/C=N\NS(=O)(=O)c2ccccc2)cc1OC	.	8	14	2.6
Cn1c(SCC(=O)Nc2ccccc2F)nnc1-c1cc2ccccc2o1	0.053	10	-4	1.5
CCOc1ccc(C2CC(c3cccc(OC)c3OC)n3nnnc3N2)cc1Cl (configuration not stated)	-4.1*	-1	-1	-1.9
O=C(Oc1cccc(Br)c1)c1cccnc1	0.27	34*	12	-1.3
COc1cccc(/C=N/NC(=O)c2nc(-c3ccccc3)cc(-c3ccccc3)n2)c1	.	11	0	-2
COC(=O)c1sccc1NC(=O)CSc1ccccc1NS(=O)(=O)c1ccccc1Cl	-4.3*	14	0	-2.7

Source: PubChem
